In PubChem BioAssay AID435005 (Broad Institute, 2010):
About 2,400 (0.8%) of roughly 300,000 compounds were called active.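 Rule for the calls: active = Every replicate reaches about 75%, or at least half do and their mean reaches it too (limit read from the data); inconclusive = At least half of replicates reach the limit but their mean does not; inactive = Under half of replicates reach the limit.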 This excerpt belongs to a sample that is enriched for actives.

Test: INS-1E beta cell survival under cytokines – luminescence, primary screen (AID 435005);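 note: 0% = cytokine-treated negative control wells and 100% = positive control rescue; higher means more ATP so stronger rescue from cytokine killing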
Conditions: INS-1E cytokine-induced death, ATP luminescence, 48 h; hits give high values; percent of positive-control rescue, neutral wells zero; concentration not given here

Row | Compound | protection from apoptosis
1 | CN(Cc1ccc(F)cc1)C(=O)CN1C(=O)c2ccccc2S1(=O)=O | -4.27% (inactive)
2 | O=C(CNC(=O)c1ccco1)NNC(=O)c1ccc(Br)cc1 | -6.27% (inactive)
3 | Cc1ccc(C)c(NS(=O)(=O)c2ccc(OCC(=O)NCc3cccnc3)cc2)c1 | 99.2% (active)
4 | O=S(=O)(NCC1CN(S(=O)(=O)c2ccc3c(c2)OCCO3)C1)c1c(F)cccc1F | -0.452% (inactive)
5 | COc1ccc(S(=O)(=O)N2CCOCC2)cc1NC(=O)CSc1nnc(NC2CC2)s1 | 0.467% (inactive)
6 | Cn1c(=O)[nH]c(=O)c2c1nc(N1CCN(CCO)CC1)n2CCSc1nc2ccccc2s1 | 2.68% (inactive)
7 | CC(C)c1ccc(NC(=O)COC(=O)c2ccc(CN3CCCC3=O)cc2)cc1 | 3.42% (inactive)
8 | Cc1ccc(NS(=O)(=O)c2ccc(C(C)C)cc2)cc1S(=O)(=O)N1CCOCC1 | 4.91% (inactive)
9 | CCOC(=O)N1CCN(C(c2cccnc2)c2ccc3cccnc3c2O)CC1 (stereo not given) | 35.8% (inactive)
10 | O=C(Nc1ccc(C(F)(F)F)cc1)c1cccc(-n2cnnn2)c1 | 8.03% (inactive)
11 | Cc1ccc(NC(=O)C2CC2)cc1S(=O)(=O)N1CCOCC1 | -4.34% (inactive)
12 | O=C(CN1C(=O)NC2(CCCCCC2)C1=O)NCc1ccc(F)cc1 | -3.82% (inactive)
13 | O=C1NC[C@@H](c2ccccc2)OC(=O)[C@H](Cc2ccc(F)cc2)CC/C=C/C[C@H]1CC(=O)N(CCO)Cc1ccccc1 | 5.81% (inactive)
14 | COc1ccc(C(=O)NCC(=O)N/N=C/c2ccc([N+](=O)[O-])o2)cc1OC | -11.1% (inactive)
15 | COc1cc(NC(=O)c2ccccc2NS(=O)(=O)c2ccc(Cl)s2)cc(OC)c1 | 111% (active)
16 | Cc1ccc(-c2nn(-c3ccccc3)cc2/C=C/C(=O)Nc2cccc(S(N)(=O)=O)c2)cc1 | 120% (active)
17 | Cc1cc(CN(C)C(=O)c2cc(COc3ccc(C)c(C)c3)on2)n[nH]1 | -0.122% (inactive)
18 | CN(Cc1cccnc1)C(=O)c1cc(COc2ccc3ncccc3c2)on1 | 101% (active)
19 | O=C(N/N=C/c1ccoc1)c1ccc(Cl)cc1Cl | -6.52% (inactive)
20 | CCOC(=O)/C(=C\c1ccc([N+](=O)[O-])cc1)C(=O)c1cc(C(C)=O)c(Nc2ccccc2)s1 | 107% (active)
21 | CC(=O)NCCC(=O)Nc1nc(-c2ccc3c(c2)OCCO3)cs1 | -3.86% (inactive)
22 | Cc1cc(N2CCCC2)ccc1NC(=O)COc1ccc(Cl)cc1 | -16.4% (inactive)
23 | Cc1ccc(OCCCn2c(=O)oc3ccccc32)cc1 | 1.16% (inactive)

Row | Compound | protection from apoptosis
24 | Nc1nonc1-n1nnc(C(=O)N/N=C/c2ccccc2O)c1CN1CCCC1 | 77.1% (active)
25 | CN(Cc1ccc(CNC[C@H]2O[C@@H](n3cnc4c(N)ncnc43)[C@H](O)[C@@H]2O)o1)S(C)(=O)=O | -10.1% (inactive)
26 | Cc1ccc(Nc2ccccc2N)cc1 | -7.56% (inactive)
27 | CCC(=O)/C(=C(/O)c1ccccc1)c1nc2ccccc2[nH]1 | -5.02% (inactive)
28 | Oc1c(CN2CCCC2)cc(COCc2ccccc2)c2cccnc12 | 73% (inactive)
29 | Cc1ccc(C(=O)Nc2ccccc2-c2ccccc2)cc1S(=O)(=O)Nc1ccccc1 | 12.9% (inactive)
30 | O=S(=O)(c1ccc(SCc2ccccc2)nc1)N1CCCCCC1 | -5.69% (inactive)
31 | O=C(Nc1ccccc1)N1CCC(C(=O)N2CCN(Cc3ccccc3)CC2)CC1 | -2.8% (inactive)
32 | O=C(COC(=O)C1CCCO1)Nc1nc(-c2ccc(F)cc2)cs1 (stereo not given) | 0.639% (inactive)
33 | O=C(c1ccc(OC2CCN(Cc3ccccn3)CC2)cc1)N1CCCCCC1 | -1.86% (inactive)
34 | COc1cc(C(=O)NCC(c2ccco2)N2CCCC2)ccc1OCc1ccccc1 (stereo not given) | 0.158% (inactive)
35 | COc1ccccc1N(CC(=O)Nc1ccc(C)cc1Cl)S(=O)(=O)c1cccs1 | -11% (inactive)
36 | Nc1nc2n(n1)C(c1ccco1)CC(c1ccc(Cl)c(Cl)c1)N2 (stereo not given) | 0.887% (inactive)
37 | O=[N+]([O-])c1ccc(O)c(/C=N/Nc2ccccc2[N+](=O)[O-])c1 | 36.9% (inactive)
38 | COc1ccc(S(=O)(=O)Nc2ccc3oc(C)c(C(C)=O)c3c2)cc1 | 87.4% (active)
39 | CC(C)OCCCNC(=O)c1cc(Sc2ccc(F)cc2)nc2ccccc12 | 0.00619% (inactive)
40 | CC(OC(=O)c1ccc([N+](=O)[O-])cc1)C(=O)NCC1CCCCC1 (stereo not given) | -1.81% (inactive)
41 | CCn1ccnc1CN(C)C(=O)c1cc(COc2ccc(-n3cncn3)cc2)on1 | -3.2% (inactive)
42 | CC(C)CC[n+]1ccn(C2=C([O-])c3ccccc3C(=O)/C2=N\S(=O)(=O)c2ccccc2)c1 | 95% (active)
43 | Oc1ccccc1CN1CCN(C(c2ccccc2)c2ccccc2)CC1 | 0.217% (inactive)
44 | Fc1ccccc1COc1cccc2cccnc12 | -7.41% (inactive)
45 | Cc1cc2nc(-c3ccc(NC(=O)c4cccnc4)cc3)oc2cc1C | 104% (active)
